Hit rate of the full screen: of about 2,400 compounds, about 40 (2%) were called active. Not shown: some 1% with an inconclusive outcome.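 The calls were made as follows: active = inhibition at or above 60%; inconclusive = inhibition from 0% up to below 60%; inactive = no inhibition observed.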 For the sample, actives were picked, then their nearest neighbours and some compounds at random.
assay: qHTS Assay for Small Molecule Inhibitors of Mitochondrial Division or Activators of Mitochondrial Fusion: Hit Validation in Malachite Green Assay; conditions: purified GTPase, malachite green phosphate release, A650; stronger effect = higher value
From the text: The budding yeast S. cerevisiae is a powerful system to study mitochondrial fusion. Unlike other organisms, yeast cells without functional mitochondrial DNA (mtDNA) can be propagated and studied as long as they maintain a mitochondrial compartment and are provided with a fermentable carbon source. When mitochondrial fusion is blocked in yeast, mitochondrial tubules rapidly fragment and division continues unopposed. Under conditions where fusion is compromised in mammalian cells, nearly identical changes in mitochondrial structure have been observed. Thus, these findings indicate that steady state mitochondrial structure in cells is a characteristic and specific indicator of fusion activity. Mounting evidence has pointed to a connection between mitochondrial dynamics and apoptosis in mammalian cells. These studies indicate that in mammalian cells mitochondrial dynamics are more integrated into cellular processes than in yeast cells and have evolved not only to distribute the organelle but also to aid in the regulation of cellular homeostasis. Mitochondrial fusion proteins attenuate apoptosis by inhibiting the release of cytochrome c from mitochondria, in part by controlling cristae structures. Thus, small molecules that inhibit mitochondrial fusion may promote apoptosis and potentially act as novel chemotherapeutics and stimulation of apoptosis has become an attractive target of anti-cancer therapies. To identify inhibitors of mitochondrial division, we exploit the growth phenotypes of mitochondrial fusion-defective mutants. The temperature sensitive fusion alleles, such as fzo1-1 and mgm1-5, cause mitochondrial membranes to fragment in cells under non-permissive conditions and cells lose mtDNA, and are unable to grow in the presence of non-fermentable carbon source glycerol. Inhibiting mitochondrial division rescues growth. The hits were tested by the assay provider in a malachite green assay. NIH Chemical Genomics Center [NCGC] NIH Molecular Libraries Probe Production Centers Network [MLPCN] MLPCN Grant: MH081279 Assay Submitter (PI): Jodi M. Nunnari
Malachite Green Reagent Malachite Green carbinol base- Aldrich 229105 Ammonium molybdate - Sigma A7302 For 100 mL Malachite Green reagent in 1N HCl 16 mL conc. HCL + 32 mL H20 = 48 mL 4N HCl 34 mg malachite green base into 40 mL 1N HCl (10 mL 4N HCl + 30 mL H20) 1 g ammonium molybdate in 15 mL 4N HCl Mix Solutions together. Bring up to […] with H2O. Filter using a 0.2 um tissue culture filter unit (has plastic bottle attached) store at 4 masculine C. (Avoid Glassware/Plastics washed in detergent. Mix solutions in 50 mL conical vials.) For 20 uL reaction volume 1.0 uL Test Drug or DMSO: Added first to each well […]: 25 mM Hepes/Pipes pH 7.0 (H/P) 2.0 uL: 50 mM MgCl2 (final 5mM) 2.32 uL: 1 M NaCl (with contributing protein salt, Final = 150mM) 13.4 uL per reaction. Can be mixed in larger volume (Mini Master Mix) 1.6 uL: Protein 7.5 uM or Protein Freezing Buffer. (Final = 0.6uM) After Protein Added to mini Master Mix, 15ul Total Master Mix added to each well with drug. 4 uL: 500 uM GTP (Final = 100uM), Dilute with 25 mM H/P, store on ice. 20 uL Total Volume Make Master Mix: (Calculate desired reactions and add a few for multi-channel pipetting volume). Multiply the number of desired reactions by 13.4 uL for total Mini Master volume. Multiply the number of desired reactions by 1.6 uL for total Protein volume. Mix, and keep on ice until added to wells. Add 15 uL of Master Mix to each reaction well, incubate with drug for 10 min. For Positive (No Drug) controls add 15 uL Master Mix to wells with only 1 uL DMSO. Make PFB (Protein Freezing Buffer) (no Protein) Master Mix. Multiply the number of desired reactions by 13.4 uL for total Mini Master volume. Multiply the number of desired reactions by 1.6 uL for total PFB volume. Mix, and keep on ice until added to wells Add 10 uL of PFBMaster Mix to each Phosphate Standards well, and 15 uL to each negative control well with DMSO. […]

Row | Compound | inhibition
1 | CCOc1ccc(C(=O)Nc2c(C(N)=O)oc3ccccc23)cc1 | inactive
2 | CCSc1nnc(NC(=O)c2ccccc2C)s1 | inactive
3 | Cc1ccc(C)c(N2CCN(C(=O)c3csc4ccccc34)CC2)c1 | inactive
4 | Clc1ccc(-c2nnc3sc(Cc4cccs4)nn23)cc1 | inactive
5 | Cc1c(C(=O)O)cccc1-c1ccc(/C=N/Nc2ccc(Br)cc2)o1 | inactive
6 | CCNC(=O)C(=O)N/N=C/c1cc([N+](=O)[O-])ccc1O | 78.8% (active)
7 | Cc1ccc2nnn(Cc3cccc(C(C)(C)C)c3O)c2c1 | inactive
8 | CNc1ccc(Br)cc(C(=O)/C=C/c2ccc(OC)cc2OC)c1=O | 90.1% (active)
9 | CC(C)c1nc2sc3c(=O)[nH]c(=S)[nH]c3c2c2c1CCC2 | 104% (active)
10 | O=C(NCC1(c2ccccc2)CCCC1)c1ccccc1Br | inactive
11 | CCN(Cc1ccccc1)C(=O)c1oc2ccc(S(=O)(=O)N3CCOCC3)cc2c1C | inactive
12 | N/C(=N\OC(=O)c1ccccc1Cl)c1ccc(Cl)cc1 | inactive
13 | c1ccc(-c2nnc3sc(-c4csc5c4CCCC5)nn23)cc1 | 99.9% (active)
14 | CCOC(=O)c1c(NC(=O)COc2ccccc2F)sc2c1CC(C)(C)NC2(C)C | inactive
15 | Clc1ccc(C[n+]2csc3ccccc32)cc1 | 71.7% (active)
16 | COc1ccccc1N1CCN(C(=O)c2cc(=O)c3c(C)cc(C)cc3o2)CC1 | inactive
17 | O=C(Nc1nnc(-c2ccco2)o1)c1ccc2ccccc2c1 | 60.5% (active)
18 | Cc1ccc(Cl)cc1N1CCN(C(=O)c2noc(C)c2[N+](=O)[O-])CC1 | inactive
19 | COc1ccccc1/C=C/C(=O)c1ccc(NC(C)=O)cc1 | inactive
20 | CC(=O)Nc1ccc(O)c(-c2nc3ccccc3s2)c1 | inactive
21 | CCC(C)c1ccc(N(CC(=O)NC(C)(C)C)C(=O)CNC(=O)c2cccs2)cc1 (stereo not drawn) | inactive
22 | CC1=C(C(=O)OCc2ccccc2)C(/C=C/c2ccccc2)NC(=S)N1 (stereo not drawn) | inactive
23 | COc1ccc(NC(=O)CSCC(=O)N(C)Cc2ccc(Cl)c(Cl)c2)cc1 | inactive

Row | Compound | inhibition
24 | CCOC(=O)c1c(NC(=O)c2ccccc2Cl)sc2c1CCc1ccccc1-2 | 102% (active)
25 | CCCc1c(C)nc2ccccc2c1SCCC#N | 84.5% (active)
26 | CCCNC(=S)N1CCN(c2nc(C)nc3sc4c(c23)CCCC4)CC1 | inactive
27 | Oc1c(Cl)cc(Cl)c2cccnc12 | 86% (active)
28 | O=[N+]([O-])c1ccc(S(=O)(=O)N2CCN(C3CCN(Cc4ccccc4)CC3)CC2)cc1 | inactive
29 | CC1CCc2nc3ccc(S(=O)(=O)N4CCC(C(=O)NCc5ccccc5Cl)CC4)cc3c(C(=O)O)c2C1 (stereo not drawn) | inactive
30 | CCc1nnc(NC(=O)C2c3ccccc3Oc3ccccc32)s1 | inactive
31 | O=C(/C=C/c1ccc(Cl)cc1)N(c1ccccn1)C1CCCCC1 | inactive
32 | C/C(N)=C(/C#N)C(=O)COC(=O)C(c1ccccc1)c1ccccc1 | inactive
33 | CCCc1nnc(NC(=O)CCC(=O)O)s1 | inactive
34 | O=C(Nc1nnc(-c2ccccc2)o1)c1cc(-c2cccs2)nc2ccccc12 | inactive
35 | CCOC(=O)c1c(NC(=O)COC(=O)Cn2cnc3ccccc32)sc2c1CCC(C)C2 (stereo not drawn) | inactive
36 | COC(=O)[C@@]12CCCCN1[C@H](c1ccc(-c3ccc(OC)cc3)c(OC)c1)[C@@H]1C(=O)N(C)C(=O)[C@@H]12 | inactive
37 | O=C(Nc1nc(-c2ccncc2)cs1)C1c2ccccc2Oc2ccccc21 | inactive
38 | Cc1cccn2c(=O)c(/C=C(\C#N)C(=O)NCc3ccco3)c(N3CCCCC3)nc12 | inactive
39 | CC(C)(C)c1ccc2c(c1)OC(C(=O)N/N=C\c1ccccn1)CO2 (stereo not drawn) | 66% (active)
40 | O=[N+]([O-])c1ccccc1SN(Cc1ccccc1)c1ccccn1 | inactive
41 | CCOC(=O)c1cccc(-c2c(-c3ccccc3)ncc3cc(OC)c(OC)cc23)c1 | inactive
42 | S=C(Nc1ccc(Oc2ccccc2)cc1)NC1CCCCC1 | inactive
43 | CS/C(=N\S(=O)(=O)c1cccs1)Nc1ccc(Br)cc1F | inactive
44 | COc1cc(OC)cc(-c2c(-c3cccs3)c3cc(-c4ccn[nH]4)ccc3n2C)c1 | inactive
45 | COc1ccc(Nc2ncc(C(=O)N3CCN(Cc4ccccc4)CC3)c3ccccc23)cc1 | inactive
46 | O=C(NCc1ccc2c(c1)OCO2)c1ccc(-c2ccc(Cl)cc2)o1 | inactive

Row | Compound | inhibition
47 | O=[N+]([O-])c1ccc(O)c(P(=O)(c2ccccc2)c2ccccc2)c1 | inactive
48 | O=C(CCNC(=O)c1ccccc1Cl)Nc1ccc(Cl)c(C(F)(F)F)c1 | inactive
49 | c1ccc(C(c2ccccc2)N2CCN(Cc3nnnn3C3CCCC3)CC2)cc1 | inactive
50 | CC(=O)Nc1cccc(C(=O)/C=C/c2ccc(Br)cc2)c1 | inactive
51 | Cc1ccc(S(=O)(=O)NC23CC4CC(CC(C4)C2)C3)cc1 | inactive
52 | COC(=O)c1sc2nc(C)nc(SCC(=O)C(C)(C)C)c2c1C | inactive
53 | CCCCC(c1nnnn1CC1CCCO1)N1CCN(c2nc3ccccc3s2)CC1 (stereo not drawn) | inactive
54 | O=C(/C=C/c1ccccc1Cl)c1ccc[nH]1 | inactive
55 | COc1ccc(N=Nc2nc(-c3ccccc3)c(-c3ccccc3)[nH]2)cc1 | inactive
56 | O=C(Nc1ccc(Cl)cc1C(=O)Nc1ccccn1)c1ccco1 | inactive
57 | COc1ccc2ccccc2c1C(=O)/C=C\c1ccoc1 | inactive
58 | COc1ccc(OC)c(/C=C2\SC(N3CCCC(C)C3)=NC2=O)c1 (stereo not drawn) | 66.7% (active)
59 | COc1cc2c(cc1NC(=O)CSc1nc3ccccc3[nH]1)oc1ccccc12 | inactive
60 | CCCCN(CC)c1nc(-c2ccncc2)nc2ccccc12 | inactive
61 | C/C(=N\NC(=O)COc1ccccc1-c1ccccc1)c1ccccn1 | 71.6% (active)
62 | O=C(Nc1cccc(-c2nc3ccccc3s2)c1)c1cccs1 | inactive
63 | O=C(Nc1nc(-c2cccs2)cs1)c1cccc(S(=O)(=O)N2CCCCC2)c1 | inactive
64 | N#CC(Sc1ccccn1)c1ccc(Cl)cc1 (stereo not drawn) | 65.5% (active)
65 | CC(C)n1c(O)c(N=NC(=O)C2COc3ccccc3O2)c2ccccc21 (stereo not drawn) | inactive
66 | CCCCc1cc(=O)oc2cc(OS(C)(=O)=O)ccc12 | inactive
67 | COCc1nc2sc3c(c2c(=O)[nH]1)CCCC3 | inactive
68 | Cc1sc(NC(=O)c2ccco2)nc1-c1ccccc1 | inactive

Reference: PubChem BioAssay AID602289 (National Center for Advancing Translational Sciences (NCATS), 2012)
